From PubChem BioAssay (NCATS)
Several values for one entry are separate records, joined by “and”; a condition that tells them apart may be missing. Equal values may be shown once. Records with an inconclusive call do not appear. Activity calls are given as the source filed them. Calls follow the shape of the full dose curve.

Assays:
[1] = Primary qHTS for inhibitors of MERS-S pseudo-typed particle cell entry (AID 1479149); settings: MERS-S pseudotyped particle entry, luciferase; series mostly up to 57.1 µM; also: nearly all actives have a fitted effect of over 60% in size; as to activity change, negative = inhibition: % is scaled to controls: 0 for no effect and ±100 for the full control effect
[2] = Primary qHTS for Vero E6 cytotoxicity: counterscreen for inhibitors of SARS-S pseudo-typed particle cell entry (AID 1479150); settings: cell viability; series mostly up to 57.1 µM; as to activity change, negative = cytotoxicity: % is scaled to controls: 0 for no effect and ±100 for the full control effect
[3] = Cytotoxicity counterscreen for inhibitors of SARS-CoV-2 cell entry (AID 1645845); settings: cell viability (SARS-CoV-2 entry assay cells); series mostly up to 57.1 µM; also: nearly all actives have a fitted effect of over 50% in size; as to activity change, negative = cytotoxicity: % is scaled to controls: 0 for no effect and ±100 for the full control effect
Summary of the method: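 Counterscreen run in the same HEK293-ACE2 line as the pseudotyped-particle entry assay, without particles. Viability after 48 h at 37 C was read as ATP luminescence, scaled between cell-containing and cell-free wells.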

[4] = Primary qHTS to identify inhibitors of SARS-CoV-2 cell entry (AID 1645846); settings: SARS-CoV-2 pseudovirus cell entry assay, luminescence; activity change, negative = inhibition: at 57.1 µM (top of the series) unless noted; series mostly up to 57.1 µM; also: nearly all actives have a fitted effect of over 45% in size
Summary of the method: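 Using luciferase-reporting pseudoviruses carrying Wuhan-Hu-1 spike, the screen tracks entry into stably ACE2-expressing cells over 48 hr. Activity is expressed relative to spike particles versus particles lacking any fusion protein.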

CCC(=O)O[C@H]1[C@H](O[C@@H]2[C@@H](C)[C@H](O[C@H]3C[C@@](C)(OC)[C@@H](O)[C@H](C)O3)[C@@H](C)C(=O)O[C@H](CC)[C@@](C)(O)[C@H](O)[C@@H](C)C(=O)[C@H](C)C[C@@]2(C)O)O[C@H](C)C[C@@H]1N(C)C
inactive: Potency [1] | Potency [2] | Potency [3]

NCCCC(O)(P(=O)(O)O)P(=O)(O)O
inactive: Potency [1] | Potency [2] | Potency [3]

Cc1onc(-c2ccccc2Cl)c1C(=O)N[C@@H]1C(=O)N2[C@@H]1SC(C)(C)[C@@H]2C(=O)O
inactive: Potency [1] | Potency [2] | Potency [3]

CC(N)C12CC3CC(CC(C3)C1)C2 (stereo not drawn)
inactive: Potency [1] | Potency [2] | Potency [3]

COc1cc(Cc2cnc(N)nc2N)cc(OC)c1OC
inactive: Potency [1] | Potency [2] | Potency [3] | Potency [4]

C1N2CN3CN1CN(C2)C3
inactive: Potency [1] | Potency [2] | Potency [3] | Potency [4]

CCN(CCO)CCCC(C)Nc1ccnc2cc(Cl)ccc12 (stereo not drawn)
inactive: activity change, negative = inhibition [1] 3.49% [at 5.34 µM] | outcome [2] inactive [at 5.34 µM] | activity change, negative = cytotoxicity [3] -4.65% [at 5.25 µM] and -23.5% [at 5.25 µM]

CC1=C(C(=O)O)N2C(=O)[C@@H](NC(=O)[C@H](N)c3ccc(O)cc3)[C@H]2SC1
inactive: Potency [1] | Potency [2] | Potency [3]

O=C1Cc2cc(CCN3CCN(c4nsc5ccccc45)CC3)c(Cl)cc2N1
inactive: Potency [1] | Potency [2] | Potency [3]

COc1nc(N)nc2c1ncn2[C@@H]1O[C@H](CO)[C@@H](O)[C@@H]1O
inactive: Potency [1] | Potency [2] | Potency [3] | Potency [4]

COC(=O)[C@@H]1CC2=CC(=O)CC[C@]2(C)[C@@]23O[C@@H]2C[C@@]2(C)[C@@H](CC[C@@]24CCC(=O)O4)[C@H]13
inactive: Potency [1] | Potency [2] | Potency [3]

CC1Cc2ccccc2N1NC(=O)c1ccc(Cl)c(S(N)(=O)=O)c1 (stereo not drawn)
inactive: Potency [1] | Potency [2] | Potency [3]

CCOC(=O)C1=C(C)NC(C)=C(C(=O)OC)C1c1cccc(Cl)c1Cl (stereo not drawn)
inactive: Potency [1] | Potency [2] | Potency [3]

C[C@@H](O)[C@H]1C(=O)N2C(C(=O)O)=C(S[C@@H]3CN[C@H](CNS(N)(=O)=O)C3)[C@H](C)[C@H]12
inactive: Potency [1] | Potency [2] | Potency [3]

Cc1[nH]cnc1CN1CCc2c(c3ccccc3n2C)C1=O
inactive: Potency [1] | Potency [2] | Potency [3]

CC1(C)S[C@@H]2[C@H](NC(=O)[C@H](N)c3ccccc3)C(=O)N2[C@H]1C(=O)O
inactive: Potency [1] | Potency [2] | Potency [3]

COC(=O)N[C@H](C(=O)N[C@@H](Cc1ccccc1)[C@@H](O)CN(Cc1ccc(-c2ccccn2)cc1)NC(=O)[C@@H](NC(=O)OC)C(C)(C)C)C(C)(C)C
inactive: Potency [1] | Potency [2] | Potency [3]

COC1=CC(=O)C[C@@H](C)[C@]12Oc1c(Cl)c(OC)cc(OC)c1C2=O
inactive: Potency [1] | Potency [2] | Potency [3]

CC1=NS(=O)(=O)c2cc(Cl)ccc2N1
inactive: Potency [1] | Potency [2] | Potency [3]

CN1CCN(C2=Nc3cc(Cl)ccc3Nc3ccccc32)CC1
inactive: Potency [1] | Potency [2] | Potency [3]

CS(=O)(=O)CCNCc1ccc(-c2ccc3ncnc(Nc4ccc(OCc5cccc(F)c5)c(Cl)c4)c3c2)o1
inactive: Potency [1] | Potency [2] | Potency [3]

O=NN(CCCl)C(=O)NCCCl
inactive: Potency [1] | Potency [2] | Potency [3]

CC(C)(C#N)c1cc(Cn2cncn2)cc(C(C)(C)C#N)c1
inactive: Potency [1] | Potency [2] | Potency [3] | Potency [4]

Cc1cccc(C)c1OCC(C)N (stereo not drawn)
-0.301%: activity change, negative = inhibition [4]
inactive: Potency [1] | Potency [2] | Potency [3]

Cc1cc(C)cc(OCC2CNC(=O)O2)c1 (stereo not drawn)
inactive: Potency [1] | Potency [2] | Potency [3] | Potency [4]

O[C@@H]1CO[C@H]2[C@@H]1OC[C@@H]2O
inactive: Potency [1] | Potency [2] | Potency [3] | Potency [4]

COc1cc(C(=O)NCc2ccc(OCCN(C)C)cc2)cc(OC)c1OC
inactive: Potency [1] | Potency [2] | Potency [3] | Potency [4]

COc1ccccc1OCC(O)COC(N)=O (stereo not drawn)
inactive: Potency [1] | Potency [2] | Potency [3] | Potency [4]
